# Experimental data published in PubChem BioAssay (Tox21).
# Values joined by “and” are separate entries in the source; they are usually repeats but may differ in a detail not shown here. Equal values may be shown once. Values without a mark were called inactive. Records with an inconclusive call do not appear. A call without a number means that no potency is given here. Active and inactive are the calls of the source. Unless noted, calls come from the whole dose curve; as a rule, active = well fitted curve in the direction sought with a large enough effect in the repeat runs; inconclusive = weak or mixed curves; inactive = no such curve, though single readings can be large; an effect the other way counts as inactive or inconclusive.
# Columns and labels:
# [1] = biological target: Luciferin 4-monooxygenase (Photinus pyralis) (UniProt P08659); assay: qHTS assay to identify small molecule inhibitors of firefly luciferase (AID 1224835); note: nearly all actives have a fitted effect of over 25% in size; note: potency is the fitted concentration of half-maximal effect
# In short: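 Quantitative HTS format; KM concentrations of both substrates. Purified P. pyralis FLuc activity quantified from luminescence images.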
# [2] = qHTS assay to identify small molecule agonists of the constitutive androstane receptor (CAR) signaling pathway - cell viability counter screen (AID 1224836); note: nearly all actives have a fitted effect of over 45% in size; note: potency is the fitted concentration of half-maximal effect
# In short: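 Viability read-out: CellTiter-Fluor fluorescence after 23 h compound exposure at 37 C/5% CO2 in double-stable HepG2-CYP2B6-hCAR cells, with PK11195 present at 0.75 uM final; compounds tested in 15-point titration.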
# [3] = qHTS assay to identify small molecule antagonists of the constitutive androstane receptor (CAR) signaling pathway - cell viability counter screen (AID 1224837); note: nearly all actives have a fitted effect of over 45% in size; note: potency is the fitted concentration of half-maximal effect
# In short: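 Read-out: CellTiter-Fluor fluorescence after 23 hr at 37 C/5% CO2. Cells: HepG2 double-stable for hCAR and CYP2B6-2.2kb. Compounds tested at 15 concentrations in the presence of CITCO, final concentration 50 nM.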
# [4] = biological target: Nuclear receptor subfamily 1 group I member 3 (Homo sapiens) (UniProt Q14994); assay: qHTS assay to identify small molecule antagonists of the constitutive androstane receptor (CAR) signaling pathway (AID 1224838);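 note: HepG2 cells stably expressing hCAR with CYP2B6 luciferase reporter stimulated by CITCO; nearly all actives have a fitted effect of over 40% in size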; note: potency is the fitted concentration of half-maximal effect
# In short: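 Read-out: ONE-Glo luciferase luminescence after 30 min at room temperature. HepG2-CYP2B6-hCAR double-stable cells, compounds in 15-point titration plus 50 nM CITCO final, 24 h at 37 C/5% CO2.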
# [5] = qHTS assay to identify small molecule antagonists of the estrogen related receptor signaling pathway with the pleiotropic PPARgamma coactivator (PGC) from Tox21 10K library - cell viability counter screen (AID 1224840; active = well fitted cell-killing curve with a large enough effect in the repeat runs, not every such curve was filed as active; note: nearly all actives have a fitted effect of over 40% in size; note: potency is the fitted concentration of half-maximal effect)
# In short: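 Fluorescence read-out of CellTiter-Fluor viability reagent, added after cells had been exposed to compound in DMSO for 17.5 h at 37 C; 30 min development at 37 C/5% CO2. Cells: PGC/ERR line, 2,000/well.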
# [6] = qHTS assay to identify small molecule agonists of the estrogen related receptor signaling pathway with the pleiotropic PPARgamma coactivator (PGC) from Tox21 10K library (AID 1224842); note: nearly all actives have a fitted effect of over 15% in size
# In short: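 PGC/ERR reporter cells (NTP line) were seeded 2,000 per well, rested 6 h at 37 C/5% CO2, then pin-dosed with compounds in DMSO for 18 h at 37 C; luciferase read by One-Glo luminescence after 30 min at room temperature.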
# [7] = qHTS assay to identify small molecule agonists of the hypoxia (HIF-1) signaling pathway - cell viability counter screen (AID 1224844; calls by dose curve; note: nearly all actives have a fitted effect of over 50% in size; note: potency is the fitted concentration of half-maximal effect)
# In short: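 CellTiter-Glo luminescence read-out, 30 min RT, taken in the same wells as the beta-lactamase HRE reporter assay; HRE-bla ME-180 cells, 0.5% dialyzed FBS, 17 hr compound treatment at 37C, 5% CO2.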
# [8] = qHTS assay to identify small molecule agonists of H2AX (AID 1224845; active = well fitted activation curve with a large enough effect in the signal ratio in the repeat runs, not every such curve was filed as active; the % refers to the signal ratio; note: potency is the fitted concentration of half-maximal effect)
# In short: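 Wild-type CHO-K1 cells plated overnight, then exposed 3 hr at 37C to compounds at 15 concentrations (0.76% DMSO). Lysed, then HTRF anti-pH2AX(S139)-cryptate/anti-H2AX-d2 detection after 24 hr at room temperature; emissions 665 and 620 nm.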
# [9] = qHTS assay to identify small molecule agonists of the hypoxia (HIF-1) signaling pathway (AID 1224846; active = well fitted activation curve with a large enough effect in the signal ratio in the repeat runs, not every such curve was filed as active; the % refers to the signal ratio)
# In short: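 Beta-lactamase FRET read-out (CCF4-AM substrate) from ME-180 cells carrying an HRE-driven bla reporter, after 17 hrs compound exposure at 37C/5% CO2. Cells were seeded at 2,000 per well in 0.5% dialyzed FBS medium and preincubated 5 hrs.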
# [10] = qHTS assay to identify small molecule agonists of H2AX - cell viability counter screen (AID 1224847; calls by dose curve; note: nearly all actives have a fitted effect of over 30% in size; note: potency is the fitted concentration of half-maximal effect)
# In short: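 CHO-K1 wt, 1000 cells/well, o/n 37C; cpds 15 conc, 3 h 37C, 0.76% DMSO; CellTiter-Glo, 30 min RT, luminescence.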
# [11] = qHTS assay to identify small molecule antagonists of the estrogen related receptor (ERR) signaling pathway from Tox21 library (AID 1224848); note: potency is the fitted concentration of half-maximal effect; nearly all actives have a fitted effect of over 50% in size
# In short: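 First, 2,000 ERR cells per well were plated and held 6 h at 37 C/5% CO2. Next, compounds in DMSO were pinned in and left 18 h at 37 C. Finally, ONE-Glo was added and luminescence read after 30 min at room temperature.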
# [12] = qHTS assay to identify small molecule agonists of the estrogen related receptor (ERR) signaling pathway from Tox21 library (AID 1224849; calls by dose curve; note: nearly all actives have a fitted effect of over 15% in size); conditions: ERR reporter cell line, ONE-Glo luciferase, 18 h; at 92.4 µM (top of the series) unless noted
# In short: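 Luminescence readout (ONE-Glo, 30 min RT) after 18 h compound exposure at 37 C of NTP-supplied ERR reporter cells; cells were plated 6 h before compound addition by pin tool.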
# [13] = qHTS RealTime-Glo MT Cell Viability Assay in HepG2 cells - 24 hour (AID 1224867); note: nearly all actives have a fitted effect of over 50% in size; note: potency is the fitted concentration of half-maximal effect
# In short: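 HepG2 cells were seeded at 600 cells/well together with NanoLuc luciferase and a cell-permeant prosubstrate, preincubated 5 h at 37 C/5% CO2, then pin-dosed with compounds in DMSO. Nonlytic luminescence from viable cells was read at each time point.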
# [14] = A CellTox Green Cytotoxicity Assay to monitor cytotoxicity in HEK293 cells - 0 hour (AID 1224869); note: nearly all actives have a fitted effect of over 50% in size
# In short: (§1)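 Read-out: fluorescence of a cell-impermeant cyanine dye staining DNA of dead cells, proportional to cytotoxicity. HEK293, 600 cells/well with reagent, compound (23 nL DMSO) added after 5 h; reads at 0, 8, 16, 24, 32, 40 h.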
# [15] = qHTS RealTime-Glo MT Cell Viability Assay in HepG2 cells - 40 hour (AID 1224870); note: nearly all actives have a fitted effect of over 50% in size; note: potency is the fitted concentration of half-maximal effect
# In short: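 HepG2 cells mixed with RealTime-Glo MT reagents (NanoLuc plus cell-permeant prosubstrate) were seeded at 600 cells/well, incubated 5 h at 37 C/5% CO2, then pinned with compounds in DMSO; nonlytic luminescence tracked viability during 40 h treatment.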
# [16] = biological target: Nuclear receptor subfamily 1 group I member 3 (Homo sapiens) (UniProt Q14994); assay: qHTS assay to identify small molecule agonists of the constitutive androstane receptor (CAR) signaling pathway (AID 1224839); note: nearly all actives have a fitted effect of over 15% in size; note: potency is the fitted concentration of half-maximal effect;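 for activation: HepG2 cells stably carrying human CAR and a CYP2B6 luciferase reporter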
# In short: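 Luminescence read-out (ONE-Glo, 30 min, room temperature) from double-stable HepG2-CYP2B6-hCAR cells exposed 24 h to 15-point compound series in presence of 0.75 uM PK11195 final.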
# [17] = qHTS RealTime-Glo MT Cell Viability Assay in HEK293 cells - 32 hour (AID 1224868); note: nearly all actives have a fitted effect of over 50% in size; note: potency is the fitted concentration of half-maximal effect
# In short: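 HEK293 cells were seeded at 600 cells/well together with NanoLuc luciferase and cell-permeant prosubstrate, preincubated 5 h at 37 C/5% CO2, then given compound in DMSO by pintool. Luminescence from viable-cell prosubstrate reduction was read repeatedly over 40 h.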
# [18] = A CellTox Green Cytotoxicity Assay to monitor cytotoxicity in HEK293 cells - 40 hour (AID 1224871); note: nearly all actives have a fitted effect of over 45% in size; note: potency is the fitted concentration of half-maximal effect
# In short: as §1
# [19] = qHTS assay to identify small molecule antagonists of the estrogen related receptor signaling pathway with the pleiotropic PPARgamma coactivator (PGC) from Tox21 10K library (AID 1224841; call rule not given here)
# In short: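 Luminescence read-out (One-Glo luciferase reagent, 30 min at room temperature) from PGC/ERR cells exposed to DMSO-dissolved test compounds for 18 h at 37 C; cells, 2,000 per well, had been preincubated 6 h before compound transfer.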
# [20] = biological target: Thyrotropin receptor (Homo sapiens) (UniProt P16473); assay: qHTS assay to identify small molecule agonists of the thyroid stimulating hormone receptor (TSHR) signaling pathway (AID 1224843; calls by dose curve; note: nearly all actives have a fitted effect of over 45% in size)
# In short: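 Compounds are titrated over 15 concentrations, in triplicate, onto TSHR-HEK293 cells seeded at 800/well. Plates sit 30 min at room temperature before cAMP-d2 and anti-cAMP cryptate are added; signal is read after a further hour.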
# Sequence of Nuclear receptor subfamily 1 group I member 3 (Homo sapiens) (Q14994 whole entry, looked up): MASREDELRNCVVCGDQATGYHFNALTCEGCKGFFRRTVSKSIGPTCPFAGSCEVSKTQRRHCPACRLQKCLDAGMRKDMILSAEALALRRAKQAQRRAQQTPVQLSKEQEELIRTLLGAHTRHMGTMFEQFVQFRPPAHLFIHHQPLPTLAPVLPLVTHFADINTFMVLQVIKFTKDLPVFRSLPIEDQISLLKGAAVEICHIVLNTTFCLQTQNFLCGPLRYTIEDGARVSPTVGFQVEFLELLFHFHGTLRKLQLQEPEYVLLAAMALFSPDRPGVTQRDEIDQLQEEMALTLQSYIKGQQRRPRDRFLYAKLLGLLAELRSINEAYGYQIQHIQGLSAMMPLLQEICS
# Sequence of Luciferin 4-monooxygenase (Photinus pyralis) (P08659 whole entry, looked up): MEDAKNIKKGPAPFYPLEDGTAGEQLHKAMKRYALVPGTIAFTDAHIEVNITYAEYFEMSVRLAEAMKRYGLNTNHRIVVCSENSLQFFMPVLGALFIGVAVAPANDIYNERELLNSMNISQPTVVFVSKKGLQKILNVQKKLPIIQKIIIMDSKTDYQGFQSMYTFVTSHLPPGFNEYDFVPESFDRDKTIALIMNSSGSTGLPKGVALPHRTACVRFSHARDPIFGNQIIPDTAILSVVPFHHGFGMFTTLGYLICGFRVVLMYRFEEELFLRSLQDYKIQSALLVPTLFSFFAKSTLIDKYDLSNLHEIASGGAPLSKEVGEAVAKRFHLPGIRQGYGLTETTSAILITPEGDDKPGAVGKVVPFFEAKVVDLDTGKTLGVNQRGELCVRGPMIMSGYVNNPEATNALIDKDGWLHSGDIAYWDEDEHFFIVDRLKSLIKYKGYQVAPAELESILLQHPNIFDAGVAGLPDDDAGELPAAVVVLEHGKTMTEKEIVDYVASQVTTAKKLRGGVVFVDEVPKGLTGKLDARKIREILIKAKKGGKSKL
# Sequence of Thyrotropin receptor (Homo sapiens) (P16473 whole entry, looked up): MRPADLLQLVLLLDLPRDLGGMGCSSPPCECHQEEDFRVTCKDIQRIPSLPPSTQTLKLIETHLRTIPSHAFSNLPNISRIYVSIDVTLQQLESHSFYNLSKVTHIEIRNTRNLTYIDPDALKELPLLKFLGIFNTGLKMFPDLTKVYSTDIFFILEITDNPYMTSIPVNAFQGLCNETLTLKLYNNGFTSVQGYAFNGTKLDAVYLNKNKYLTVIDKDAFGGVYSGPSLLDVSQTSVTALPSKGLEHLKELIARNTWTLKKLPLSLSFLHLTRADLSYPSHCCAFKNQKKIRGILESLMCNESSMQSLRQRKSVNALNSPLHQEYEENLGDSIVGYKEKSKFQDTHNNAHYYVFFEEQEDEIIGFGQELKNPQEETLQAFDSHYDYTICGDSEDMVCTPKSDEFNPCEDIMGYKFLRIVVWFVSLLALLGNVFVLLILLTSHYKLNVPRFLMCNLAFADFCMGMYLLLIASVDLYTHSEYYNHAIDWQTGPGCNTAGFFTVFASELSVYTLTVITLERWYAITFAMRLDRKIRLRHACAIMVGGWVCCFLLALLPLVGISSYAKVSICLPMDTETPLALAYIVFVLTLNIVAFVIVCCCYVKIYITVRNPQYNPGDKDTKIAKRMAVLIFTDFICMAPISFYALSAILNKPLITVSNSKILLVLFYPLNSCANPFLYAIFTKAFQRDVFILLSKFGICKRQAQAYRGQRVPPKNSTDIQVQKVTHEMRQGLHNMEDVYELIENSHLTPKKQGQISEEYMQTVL
SMILES,Potency [1],Potency [2],Potency [3],Potency [4],Potency [5],Potency [6],Potency [7],Potency [8],Potency [9],Potency [10],Potency [11],"activity change, positive = activation [12] [%]",Potency [13],Potency [14],Potency [15],Potency [16],Potency [17],Potency [18],Potency [19],Potency [20]
Oc1cc(Cl)cc(Cl)c1,inactive,inactive,inactive,inactive,inactive,inactive,inactive,inactive,inactive,90.7 µM (active),61.8 µM (active),-48.8,inactive,inactive,inactive,,,,,
CCCCC/C=C\C/C=C\C/C=C\C/C=C\CCCC(=O)NCC(=O)O,inactive,inactive,inactive,inactive,inactive,,inactive,,,,,,inactive,inactive,inactive,inactive,inactive,inactive,,
Cc1ccc([N+](=O)[O-])[c]2c1[O][Hg]2,17.4 µM (active),9.44 µM (active),6.68 µM (active),9.44 µM (active),5.96 µM (active),,2.13 µM (active),0.695 µM (active),,,,,2.39 µM (active),,3.01 µM (active),inactive,3.79 µM (active),674 nM (active),,
c1ccc2nc(N3CCNCC3)ccc2c1,inactive,inactive,inactive,inactive,inactive,,inactive,,,inactive,,,inactive,inactive,inactive,inactive,inactive,inactive,,
CN(C)C(=S)SSC(=S)N(C)C,2.21 µM (active) and 1.26 µM (active) and 1.55 µM (active),339 nM (active) and 486 nM (active) and 531 nM (active),269 nM (active) and 344 nM (active) and 422 nM (active),191 nM (active) and 386 nM (active) and 473 nM (active),214 nM (active) and 243 nM (active) and 266 nM (active),,171 nM (active) and 347 nM (active),,,49.8 µM (active) and 89.8 µM (active) and 49.2 µM (active),,,54.2 µM (active) and 436 nM (active) and 379 nM (active),inactive,54.2 µM (active) and 219 nM (active) and 169 nM (active),inactive,242 nM (active) and 245 nM (active),216 nM (active) and 195 nM (active) and 239 nM (active),,
CCCCC(CC)COC(=O)OOC(C)(C)C (configuration not stated),inactive,inactive,inactive,inactive,inactive,,inactive,inactive,inactive,inactive,,,inactive,inactive,,inactive,inactive,inactive,,
COc1ccc2c3c1O[C@H]1[C@H](O)CC[C@H]4[C@@H](C2)N(C)CC[C@@]341,inactive,inactive,inactive,inactive,inactive,,inactive,inactive,inactive,inactive,,,inactive,inactive,inactive,inactive,inactive,inactive,,
CCOC(=O)CCN(SN(C)C(=O)Oc1cccc2c1OC(C)(C)C2)C(C)C,inactive,inactive,inactive,inactive,,inactive,inactive,inactive,inactive,inactive,61.1 µM (active),,inactive,inactive,inactive,27.3 µM (active),inactive,inactive,30.6 µM (active),inactive
